From PubChem BioAssay
Only some compounds are listed: those with a hit (about 19% of all), similar ones and a draw of the others.
DT40 TDP1 no CPT: qHTS for Inhibitors of human tyrosyl-DNA phosphodiesterase 1 (TDP1): qHTS in cells in absence of CPT; DT40 Tdp1-/- hTDP1 cells, no CPT, ATP luminescence, 48 h; Potency, µM (highest dose often 46.2 µM), usual class: inhibitors; 420,000 compounds, 15% hits; AID 686978, 2013; further: nearly all actives have a fitted effect of over 55% in size
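Stably hTDP1-transfected Tdp1-null chicken DT40 cells were treated with library compounds minus camptothecin and grown for at least 48 hr at 37 °C, after which cellular ATP was quantified by luminescence.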
IL-1B inflam inh: qHTS for Inhibitors of Inflammasome Signaling: IL-1-beta AlphaLISA Primary Screen. THP-1 LPS/ATP IL-1B secretion, AlphaLISA, 16 h; stronger effect = lower value. activity change, % at 57.5 µM. 360,000 compounds, 4.7% hits. AID 743279, 2014; in the data active means activity change below about -50%; inconclusive means mostly about -30% to -49%
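Secreted IL-1B measured by AlphaLISA bead assay after 16 h compound exposure of THP-1 cells; compounds (final up to 57.5 uM) added 1 h before LPS (250 ng/mL) and ATP (1.25 mM) stimulation; lower signal means less secretion.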
HT1080 IDH1KD tx: qHTS for induction of synthetic lethality in tumor cells producing 2HG: qHTS for the HT-1080-IDH1KD cell line; HT-1080 IDH1 knockdown viability, ATP luminescence, 48 h; Potency, µM (top dose mostly 46.1 µM), actives largely listed as cytotoxic; 360,000 compounds, 2% hits; AID 686971, 2013
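Assay cells: HT-1080 with IDH1 knockdown, 750 per well, RPMI/5% FBS. Exposure: 48 h at 37 °C following 2 h pre-incubation. Read: CellTiter-Glo luminescence; fitted concentration-response, curve class assigned.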
TDP1 cell CPT: qHTS for Inhibitors of human tyrosyl-DNA phosphodiesterase 1 (TDP1): qHTS in cells in presence of CPT | chicken DT40 Tdp1-/-;hTDP1 cells + 20 nM CPT, ATP luminescence, 48 h | Potency, µM (series often up to 46.2 µM), actives largely listed as inhibitors | 420,000 compounds, 12% hits | AID 686979, 2013; further: nearly all actives have a fitted effect of over 55% in size
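Chicken DT40 Tdp1-/- cells complemented with human TDP1, 400 cells/well, exposed to compounds plus 20 nM camptothecin for at least 48 h at 37 C; viability read as ATP content by CellTiter-Glo luminescence.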
HT1080NT lethal: qHTS for induction of synthetic lethality in tumor cells producing 2HG: qHTS for the HT-1080-NT fibrosarcoma cell line; HT-1080-NT fibrosarcoma viability, CellTiter-Glo ATP luminescence, 48 h; Potency, µM (highest dose often 46.1 µM), usual class: cytotoxic; 360,000 compounds, 1.6% hits;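 further: NT is the 2HG producing partner of a matched IDH1 knockdown line; nearly all actives have a fitted effect of over 55% in size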
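Viability by CellTiter-Glo luminescence after 48 h compound exposure at 37C of HT-1080-NT cells (750/well, RPMI, 5% FBS). % activity scaled between DMSO wells and medium-only wells, then curve-fitted and categorized by curve class.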
Each line names hits and unclear results; the compound was inactive in the other large screens. Unless noted, the call rests on the fitted dose curve; in most records, active means well fitted curve in the direction sought with a large enough effect; inconclusive means small, poorly fitted or top-dose-only effect, or another doubt; inactive means no such curve, though single readings can be large; an effect the other way counts as inactive or inconclusive.

CCCN(CCC)CCCNC(=O)c1nn(C)c2c1CS(=O)(=O)c1ccccc1-2	none (no result: IL-1B inflam inh, HT1080 IDH1KD tx, HT1080NT lethal)
Cc1cc(=O)[nH]c2sc(C(=O)N3c4ccccc4CC3C)c(N)c12 (configuration not stated)	IL-1B inflam inh -60, TDP1 cell CPT inconclusive, HT1080NT lethal inconclusive
COc1ccc(CNC(=O)COC(=O)c2ccc(OCC3CCCO3)cc2)cc1 (configuration not stated)	DT40 TDP1 no CPT inconclusive, HT1080 IDH1KD tx inconclusive, TDP1 cell CPT inconclusive, HT1080NT lethal inconclusive
CCOc1ccccc1N(CC(=O)Nc1cccnc1)S(=O)(=O)c1ccc(C)cc1	DT40 TDP1 no CPT inconclusive, TDP1 cell CPT 18µM
O=S(=O)(c1ccc(Oc2ccccc2)cc1)N1CCOCC1	none
CCCN1CCc2c(sc(NC(=O)c3ccc(S(=O)(=O)N(C)c4ccccc4)cc3)c2C(=O)NC)C1	DT40 TDP1 no CPT inconclusive, IL-1B inflam inh -60, HT1080 IDH1KD tx inconclusive, TDP1 cell CPT inconclusive, HT1080NT lethal inconclusive
Cc1ccc(C)c(NC(=O)CN2C(=O)C3CC=CCC3C2=O)c1 (configuration not stated)	none
CC(=O)/C=C1\OCc2cc(OCc3ccccc3)ccc21	DT40 TDP1 no CPT inconclusive, TDP1 cell CPT inconclusive
Cc1ccc(NC(=O)CCl)cc1S(=O)(=O)N1CCCCCC1	DT40 TDP1 no CPT 2.6µM, IL-1B inflam inh -87, HT1080 IDH1KD tx 8.2µM, TDP1 cell CPT 2.1µM, HT1080NT lethal 16µM
COC(C(=O)N1CCC(CCC(=O)Nc2ccccc2)CC1)c1ccccc1 (configuration not stated)	DT40 TDP1 no CPT 9.2µM, TDP1 cell CPT 21µM
O=C(Nc1nnc(-c2ccco2)o1)c1cccc(N2C(=O)CCC2=O)c1	none
CN(C(=O)COC(=O)c1ccc(-c2ccc(O)cc2)cc1)C1CCS(=O)(=O)C1 (configuration not stated)	HT1080 IDH1KD tx 18.4µM, HT1080NT lethal 6.51µM
COc1ccc(CCNCC(O)COc2cccc(Br)c2)cc1OC (configuration not stated)	DT40 TDP1 no CPT inconclusive, IL-1B inflam inh -61, TDP1 cell CPT inconclusive
O=[N+]([O-])c1ccc(N/N=C/c2sc(N3CCOCC3)nc2-c2ccccc2)c(S(=O)(=O)Nc2ccc(Cl)cc2)c1	DT40 TDP1 no CPT 1µM, IL-1B inflam inh inconclusive, TDP1 cell CPT 1.6µM
Nc1nc(N)c(-c2cccc(C(F)(F)F)c2)c(Cc2cccc(C(F)(F)F)c2)n1	DT40 TDP1 no CPT 1.3µM, IL-1B inflam inh -81, HT1080 IDH1KD tx 4.6µM, TDP1 cell CPT 2.9µM, HT1080NT lethal inconclusive
CC[n+]1c(-c2ccc(C)cc2)csc1Nc1c(C)n(C)n(-c2ccccc2)c1=O	DT40 TDP1 no CPT 12µM, IL-1B inflam inh inconclusive, TDP1 cell CPT 15µM
COc1ccc(C2=NCC(CSc3nnc(-c4ccc5c(c4)OCO5)o3)S2)cc1 (configuration not stated)	DT40 TDP1 no CPT inconclusive, TDP1 cell CPT inconclusive
COc1ccc(NC(=O)CCCCC#Cc2ccccc2)cc1	DT40 TDP1 no CPT 15µM, TDP1 cell CPT inconclusive
N#Cc1ccc(Nc2nc(NCc3ccccc3)nc3ccsc23)cc1	DT40 TDP1 no CPT 1.8µM, TDP1 cell CPT 6.5µM, HT1080NT lethal inconclusive
CCCCC1=CC2=CC(=O)C(C)(OC(=O)CC)C(=O)C2=CN1Cc1ccco1 (configuration not stated)	TDP1 cell CPT inconclusive
COc1ccc(-c2nc(CSCC(=O)N3CCN(c4cc(Cl)ccc4C)CC3)c(C)o2)cc1	DT40 TDP1 no CPT 16µM, TDP1 cell CPT 13µM (no result: IL-1B inflam inh, HT1080 IDH1KD tx, HT1080NT lethal)
CC(=O)NCCNC(=O)C1(C)Cc2c(-c3cccc(C(N)=O)c3)ccnc2O1 (configuration not stated)	none
CC1Cc2ccccc2N1C(=O)CN1CCC(n2nnc3cc(C(F)(F)F)ccc32)CC1 (configuration not stated)	DT40 TDP1 no CPT 23µM, IL-1B inflam inh -58, TDP1 cell CPT inconclusive
COc1ccc(N=Nc2cc(C)ccc2O)cc1	none
CN(C)/C=N/c1nc2nccc(-c3ccc(F)cc3)n2n1	none
CCOC(CNc1ncnc2sc(-c3ccccc3)cc12)OCC	TDP1 cell CPT inconclusive
Cc1ccc(S(=O)(=O)N2CCCCC2)cc1C(=O)OC(C)C(=O)NCC1CCCCC1 (configuration not stated)	DT40 TDP1 no CPT 18.4µM, TDP1 cell CPT inconclusive
O=c1[nH]c(/C=C/c2ccc(Cl)cc2Cl)c([N+](=O)[O-])c(=O)[nH]1	none
CN(C)CCCN(C(=O)c1ccco1)c1nc2ccc(Br)cc2s1	DT40 TDP1 no CPT 23µM, IL-1B inflam inh -70, HT1080 IDH1KD tx 21µM, TDP1 cell CPT 23µM, HT1080NT lethal 23µM
CCNC(=O)c1sc2ncnc(NCCCN3CCOCC3)c2c1C	none (no result: IL-1B inflam inh, HT1080 IDH1KD tx, HT1080NT lethal)
COc1ccccc1C(=O)NCc1nc2cccnc2n1Cc1ccc(F)cc1	DT40 TDP1 no CPT inconclusive (no result: IL-1B inflam inh, HT1080 IDH1KD tx, HT1080NT lethal)
CC1CCCC(NC(=O)COC(=O)c2cc(S(=O)(=O)N3CCOCC3)ccc2F)C1C (configuration not stated)	none
NC(=O)CC(NC(=O)c1ccc(Br)cc1)c1ccc(NCc2ccc(F)cc2)c([N+](=O)[O-])c1 (configuration not stated)	DT40 TDP1 no CPT inconclusive, TDP1 cell CPT inconclusive
COc1ccc(C(N)=O)cc1NC(=O)CC(O)(C(F)(F)F)C(F)(F)F	DT40 TDP1 no CPT inconclusive, IL-1B inflam inh inconclusive, TDP1 cell CPT 14.6µM
O=C1c2ccccc2NC(c2cn[nH]c2-c2ccc(Cl)cc2)N1O (configuration not stated)	DT40 TDP1 no CPT 16µM, HT1080 IDH1KD tx inconclusive, TDP1 cell CPT 16µM, HT1080NT lethal inconclusive
COc1cc(/C=C/C(=O)Nc2ccncc2)cc(OC)c1OC	DT40 TDP1 no CPT inconclusive, TDP1 cell CPT 21µM
COc1ccc(CNC(=O)C(c2ccc(C)o2)N(Cc2cccs2)C(=O)Cc2cccs2)cc1 (configuration not stated)	DT40 TDP1 no CPT inconclusive, IL-1B inflam inh inconclusive, TDP1 cell CPT 29.1µM, HT1080NT lethal inconclusive
COc1ccccc1N(C)S(=O)(=O)c1ccc(Cl)c(C(=O)Nc2cccc(C)n2)c1	DT40 TDP1 no CPT 16.4µM, TDP1 cell CPT 18.4µM
CC(NC(=O)c1ccc(C23CC4CC(CC(C4)C2)C3)cc1)C(=O)O (configuration not stated)	none
COc1ccc(C(=O)NCCc2nnc3ccc(SCC(=O)N4CCCCC4)nn23)cc1	none
COc1cccc(N2C(=O)C(Cc3c[nH]c4ccccc34)NC2=S)c1 (configuration not stated)	none
